# Test results as given in PubChem BioAssay AID2023 (NMMLSC, 2009).
# In all, about 320,000 compounds went through this assay and about 1,100 (0.34%) were called active. The full list was thinned out, with actives kept by preference. Values without a mark were called inactive.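 Rule for the calls: active = GFP response vs DMSO above a set limit, about the screen mean plus 3 SD (cut at about 150% in these data); inconclusive = under 70 cell events counted for the yeast strain; inactive = the rest.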
# Assay: modulators of LAP4-GFP expression in yeast, primary screen, S. cerevisiae, multiplex flow cytometry, MLPCN library (AID 2023)
# Conditions: 3 h, at 10 µM, hits give high values
row,SMILES,GFP response vs DMSO
1,CNCC[C@H](Oc1ccc(C(F)(F)F)cc1)c1ccccc1,106%
2,NCCc1c[nH]c2ccc(O)cc12,307% [may fluoresce violet] (active)
3,CN(C)C(=O)NC(O)C(Cl)(Cl)Cl (stereo not given),108%
4,O=C1NC(=O)N(Cc2ccco2)C(=O)/C1=C\c1ccc(-c2ccc(F)cc2)o1,182% (active)
5,COc1ccc(N2C(=O)/C(=C/c3ccco3)C(=O)NC2=S)cc1,170% (active)
6,COc1ccc(C2N3CC(C)(C)CN23)cc1 (stereo not given),95% [median GFP as percent of DMSO wells]
7,CC1CCC(N(C)C2CCN(C)CC2)CC1 (stereo not given),94.4%
8,O=C(Cc1ccccc1)N1CCN(C2CCCCCC2)CC1,95.7%
9,O=C1NC(=O)N(Cc2ccco2)C(=O)/C1=C\c1cccn1CCOc1ccccc1,111%
10,O=C1NC(=O)N(CCc2ccc(F)cc2)C(=O)/C1=C/C=C/c1ccccc1,111%
11,C/C(CCc1c[nH]c2ccccc12)=N\O,102%
12,Cc1cccc2c(CCN)c[nH]c12,105%
13,COc1cccc(N2C(=O)NC(=O)/C(=C\c3cn(C)c4ccccc34)C2=O)c1,104%
14,Cc1ccc(S(=O)(=O)N(C)c2ccc(C(=O)NCC3(N(C)C)CCCCC3)cc2)cc1,91.7%
15,COc1ccc(CN2C(=O)NC(=O)/C(=C\c3ccc(OC)c(OC)c3OC)C2=O)cc1,109%
